# PubChem BioAssay
# Several values for one entry are separate records, joined by “and”; a condition that tells them apart may be missing. Equal entries are not always repeated. Activity calls are given as the source filed them. Unless noted, how the calls were made is not given here.
# How the values were obtained:
# [1] = circadian clock period modulators, cell-based, LOPAC library, luminescence reporter (AID 2774); details: circadian reporter cells, at 7 µM, actives lie on both sides;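 further: values are relative to mean of DMSO wells on each plate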
# [2] = tested on: Hepatitis C virus NS3 helicase; assay: HCV NS3 helicase inhibitors, primary screen, biochemical, fluorescence polarization, LOPAC1280 library (AID 687035; in the data active means inhibition above about 37%); details: Purified HCV NS3 helicase, Cy5-dT15 ssDNA binding fluorescence polarization; stronger effect = higher value; concentration not given here
# [3] = Cy5 fluorescence quenching or enhancement artefacts, artefact control for HCV NS3 helicase inhibitor project, biochemical, LOPAC1280 (AID 687037); details: Cy5-DNA-NS3h complex fluorescence interference counterscreen
# [4] = sensitizers of A549 cells to miR-34 induction, primary screen, imaging, A549 dox-inducible miR-34, nuclei and caspase counts (AID 1347080;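 active means compounds whose cell count with miR-34 switched on is under 0.7 times the count with it off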); details: A549 miR-34 inducible, Hoechst nuclei count, 48 h
# [5] = phospholipid biosynthesis inhibitors in animal cells, primary screen, cell-based, LOPAC library, screen 4 (AID 1347384); details: phospholipid biosynthesis inhibition screen, at 10 µM
# [6] = viability rescue of complex I mutant cybrids, primary screen, cell-based, galactose medium, ATP luminescence (AID 1645843;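 active means z-score of at least 1.8 in each of two replicates, scored against plate mean and spread of sample wells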;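 further: positive z means more ATP and so rescue of galactose-driven cybrid death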); details: complex I mutant cybrid cells, 72 h, stronger effect = higher value
# [7] = inhibitors of Cryptococcus chitosan production, flow cytometry, Cibacron Brilliant Red staining (AID 1347148); details: Cryptococcus neoformans chitosan, stronger effect = lower value; at 10 µM unless noted;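 further: compound exposure lasted three days at 37 degrees C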
# [8] = hESC survival regulators, cell-based (AID 493140); details: human embryonic stem cell survival screen; stronger effect = higher value;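 further: cells exposed to compounds for four days before counting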
# [9] = measured here: relative caspase fold change +Dox/-Dox
# [10] = measured here: total cells with miR-34 induction, stronger effect = lower value
# [11] = measured here: total cells without miR-34 induction
Compound,period change [1],inhibition [2],fluorescence ratio (interference) [3],fold change ([4]; stronger effect = lower value),"fold change [4, 9]","cell count [4, 10]","cell count [4, 11]",outcome [5],z-score [6],fold fluorescence [7],"fold change ([4]; stronger effect = lower value, cell number ratio, induced over uninduced)",survival [8]
NC(CCP(=O)(O)O)C(=O)O (stereo unspecified),0.135 h (inactive),-3% (inactive),1 (inactive),1.04 (inactive),2.08,10400,9940,inactive,0.32 (inactive),–,–,–
N#CC(=Cc1ccc(O)c(O)c1)C(N)=S,-0.06 h (inactive),3% (inactive),0.9 (inactive),0.981 (inactive),1.34,9410,9590,inactive,-0.465 (inactive),–,–,–
O=C1CC[C@@]2(O)C3Cc4ccc(O)c5c4C2(CCN3CC2CC2)[C@H]1O5 (stereo partly specified),-0.05 h (inactive),-6% (inactive),1 (inactive),1.1 (inactive),1.19,11300,10300,inactive,0.445 (inactive),–,–,–
COC[C@H]([C@@H](O)[C@@H](O)C(=O)NCC[C@@H](C)c1nc(/C=C/C[C@H]2OC3(C[C@H](O)[C@H]2C)OC([C@@H](C[C@@H](O)[C@@H](C)[C@@H](O)[C@@H](C)/C=C(C)/C(C)=C/C=C/C(C)=C\C#N)OC)[C@@H](OP(=O)(O)O)C3(C)C)co1)N(C)C (stereo partly specified),–,–,–,0.801 (inactive),1.44,250,312,–,–,9.76 [at 5 µM] (inactive),–,–
CCOC(=O)CN1C(=O)CC(C[C@@H](O)C2C[C@@H](C)C[C@H](C)C2=O)CC1=O (stereo partly specified),–,–,–,1.01 (inactive),1.21,4960,4910,–,–,10.9 [at 136.1 µM] (inactive),–,–
CCCCCCCCCCCCCC(=O)O[C@@H]1[C@@H](C)[C@@]2(O)[C@@H](C=C(CO)C[C@@]3(O)C(=O)C(C)=C[C@@H]23)C2C(C)(C)[C@@]21OC(C)=O (stereo partly specified),-1.74 h (active),-2% (inactive),1 (inactive),–,1.62,418,618,inactive,-1.38 (inactive),–,0.676 (active),–
N#CC(C#N)=Cc1ccc(O)cc1,–,–,–,1.08 (inactive),1.22,5450,5070,–,–,5.71 [at 293.8 µM] (inactive),–,59.8 (inactive)
C[C@@H]1O[C@@H](O[C@H]2C[C@@H](O)[C@]3(CO)[C@@H]4C(CC[C@]3(O)C2)[C@@]2(O)CC[C@H](C3COC(=O)C3)[C@@]2(C)C[C@H]4O)[C@H](O)[C@H](O)[C@H]1O (stereo partly specified),-0.47 h (inactive),-1% (inactive),1 (inactive),0.861 (inactive),1.72,370,430,inactive,-0.995 (inactive),–,–,–
C[C@@H]1O[C@H](C[N+](C)(C)C)C[C@H]1O,-0.03 h (inactive),-2% (inactive),1 (inactive),1.05 (inactive),1.87,10900,10400,inactive,0.675 (inactive),–,–,–
C=CCN1CC[C@]23CCCCC2[C@H]1Cc1ccc(O)cc13 (stereo partly specified),0.175 h (inactive),-4% (inactive),1 (inactive),1.09 (inactive),0.636,10900,10000,inactive,-0.095 (inactive),–,–,–
CCCCC/C=C\C/C=C\C/C=C\C/C=C\CCCCCC(=O)NCCO,–,–,–,1.02 (inactive) and 1.04 (inactive),1.64 and 1.22,5810 and 5940,5700 and 5690,–,–,5.48 (inactive),–,86.3 (inactive)
CCCCC/C=C\C/C=C\C/C=C\C/C=C\CCCC(=O)NCCO,–,–,–,0.996 (inactive) and 0.983 (inactive),0.958 and 0.763,6110 and 5070,6130 and 5160,–,–,5.85 (inactive),–,114 (inactive)
CCCCC/C=C\C/C=C\C/C=C\C/C=C\CCCC(N)=O,–,–,–,1.05 (inactive) and 1.02 (inactive),1.34 and 1.46,6020 and 5980,5750 and 5890,–,–,4.13 (inactive),–,110 (inactive)
COc1cc(C(O)CN)ccc1O (stereo unspecified),-0.145 h (inactive),-3% (inactive),1 (inactive),1.05 (inactive),2.66,11000,10500,inactive,0.4 (inactive),–,–,–
CCCCC/C=C\C/C=C\C/C=C\C=C\[C@H](CCCC(=O)O)OO,–,–,–,0.99 (inactive),1.08,5950,6010,–,–,5.34 [at 1 µM] (inactive),–,114 (inactive)
NC(CP(=O)(O)O)C(=O)O (stereo unspecified),-0.025 h (inactive),-2% (inactive),1 (inactive),1.01 (inactive),2.04,10500,10400,inactive,0.29 (inactive),–,–,–
CC(C)(C)OC(=O)NC1[C@H]2CNC[C@@H]12 (stereo partly specified),–,–,–,1.05 (inactive),1.39,11400,10800,inactive,0.37 (inactive),–,–,–
COc1ccc2c(c1)C13CCCCC1C(C2)N(C)CC3 (stereo unspecified),0 h (inactive),-1% (inactive),1.1 (inactive),1.04 (inactive),1.15,10100,9710,inactive,-0.635 (inactive),–,–,–
